MITF TRPM1 HTS – activators of MITF-driven TRPM1 promoter reporter, primary screen, cell-based, SK-MEL-5, luciferase, single point | SK-MEL-5 TRPM1-promoter luciferase, 24 h; % of positive control, neutral wells = 0 | activation, % at 12.5 µM | 300,000 tested, 0.75% active | AID 588334, 2011;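 active means mean activation of at least 80% with every replicate also reaching 80%; inconclusive means mean reaches 80% but some replicate falls short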
PHOSPHO1 block – PubChem AID 1565. recombinant PHOSPHO1, absorbance phosphatase assay. inhibition, % at 13.3 µM. 290,000 tested, 1.1% active; in the data active means inhibition above about 60%
esBAF inh – Bmi1 luciferase reporter increase in mESCs, primary screen, esBAF inhibitor project, mouse ES cells, Bmi1 luciferase knock-in, single point; 24 h; 100% = twice the neutral-well signal; reporter increase, % at 12.5 µM; 350,000 tested, 2% active; AID 602393, 2012; in the data active means activation above about 40%; inconclusive means no clear call, values can overlap the other calls;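 further: a rise in the Bmi1 reporter signal indicates esBAF inhibition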
A3G deaminase – APOBEC3G DNA deaminase inhibitors, primary screen, biochemical, fluorescence, single-stranded DNA substrate, uHTS | recombinant A3G, ssDNA deamination FAM/TAMRA fluorescence | inhibition, % at 20 µM | 330,000 tested, 0.28% active;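 active means inhibition of at least 40% at 20 µM, with no more than 30% in the related APOBEC3A deaminase screen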
APOBEC3A inh – APOBEC3A ssDNA deaminase inhibitors, primary screen, selectivity assay for APOBEC3G inhibitor project, biochemical, FAM/TAMRA oligo cleavage fluorescence; DNA dC->dU-editing enzyme APOBEC-3A (Homo sapiens), P31941; recombinant A3A, FAM/TAMRA ssDNA deamination fluorescence; inhibition, % at 20 µM; 330,000 tested, 0.41% active;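 active means at least 40% inhibition at 20 µM here, with at most 30% in a related deaminase screen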
Target sequence (P31941 whole entry, looked up): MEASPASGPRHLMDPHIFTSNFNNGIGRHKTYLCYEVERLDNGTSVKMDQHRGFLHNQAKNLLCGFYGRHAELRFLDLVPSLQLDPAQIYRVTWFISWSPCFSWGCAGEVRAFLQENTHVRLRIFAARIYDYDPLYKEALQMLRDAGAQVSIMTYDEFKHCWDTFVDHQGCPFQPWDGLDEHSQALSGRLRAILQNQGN
Wnt bcat act – Wnt/beta-catenin pathway activators, primary screen, cell-based, plate reader, single point; Wnt/beta-catenin reporter cell assay, activator; activation, % at 9.35 µM; 300,000 tested, 1.2% active; in the data active means activation above about 30%, passing the limit was not always enough; inconclusive means no clear call, values can overlap the other calls
A number is an active result; i = inactive; ? = inconclusive; nt = not tested or not shown. Compounds with a hit are over-represented: about 3.6% of the library has one in this group of screens.

SMILES	MITF TRPM1 HTS	PHOSPHO1 block	esBAF inh	A3G deaminase	APOBEC3A inh	Wnt bcat act
CSc1ccccc1OCc1cc(C(=O)N(C)Cc2ccc(C)o2)no1	98.8	i	75.0	i	i	i
CC(C)NC(=O)N(C)C[C@@H]1Oc2c(NS(=O)(=O)c3ccc(F)cc3)cccc2C(=O)N([C@H](C)CO)C[C@@H]1C	nt	nt	i	nt	nt	nt
O=C(C[C@@H]1CC[C@H]2[C@@H](COC[C@@H](O)CN2S(=O)(=O)c2ccccc2F)O1)NCc1ccccc1F	nt	nt	i	nt	nt	nt
CCOC(=O)c1ccc(NC(=O)N2CCc3ccccc32)cc1	i	i	68	i	i	40
COc1ccc(-c2nc3n(c2C)Cc2ccccc2-3)cc1	nt	i	nt	i	i	46
O=S(=O)(Nc1ccc(NS(=O)(=O)c2ccccc2)c2ccccc12)c1ccccc1	nt	nt	i	nt	nt	i
Cc1ccnc(NC(=O)c2cccc(S(=O)(=O)N3CCOCC3)c2)c1	i	nt	50	i	i	i
COCC(=O)Nc1ccc2c(c1)[C@H]1C[C@@H](CC(=O)N3CCN(C)CC3)O[C@@H](CO)[C@H]1O2	nt	nt	i	nt	nt	nt
Cc1ccccc1OCC(=O)O/N=C(\N)Cc1cccs1	i	i	i	i	i	nt
O=C(Nc1ccn(Cc2ccc(Cl)cc2)n1)c1ccccc1	?	i	56.4	i	i	35.5
C[C@H](CO)N1C[C@H](C)[C@@H](CN(C)C(=O)C2CCCCC2)OCCCC[C@H](C)Oc2ccc(NS(=O)(=O)c3ccc(F)cc3)cc2C1=O	nt	nt	i	nt	nt	nt
Cc1nn(-c2ccccc2)c(C)c1-c1ccccc1O	i	i	i	i	i	i
O=C(NCCNC(=O)Nc1ccc(Cl)cc1)Nc1ccc(Cl)cc1	i	nt	nt	nt	nt	i
COc1ccccc1CNC(=O)C[C@@H]1CC[C@H]2[C@@H](COC[C@@H](O)CN2Cc2ccccc2)O1	nt	nt	i	nt	nt	nt
COc1ccc(/C=C(/NC(=O)c2ccccc2Cl)C(=O)NCCCC(=O)O)cc1	i	i	nt	i	i	i
O=C(c1ccccn1)N1C[C@@H]2[C@H](c3ccccc31)[C@H](CO)N2C(=O)C1CCCCC1	nt	nt	i	nt	nt	nt
C[C@H]1CN([C@@H](C)CO)C(=O)c2cc(C#Cc3ccccc3F)cnc2O[C@H]1CN(C)C(=O)C1CC1	nt	nt	i	nt	nt	nt
Cc1ccccc1C(=O)Oc1ccc(-c2csnn2)cc1	i	i	50.6	i	i	i
O=C(C[C@@H]1CC[C@H]2[C@@H](COC[C@@H](O)CN2C(=O)C2CC2)O1)NCc1ccncc1	nt	nt	i	nt	nt	nt
CC(C)(C)n1cnc2cc(NCc3cccs3)ccc21	i	i	51.8	i	i	i
Cc1ccc(-c2ccc(NC(=O)C3C4C=CC(C4)C3C(=O)O)cc2)o1 (stereo unspecified)	nt	i	59	i	i	nt
COC(=O)C1CCN(C(=O)c2oc3c(Cl)cc(C)cc3c2C)CC1	i	i	i	i	i	47
Cn1c(CC(=O)Nc2ccc(Cl)c(Cl)c2)nnc1SCC(=O)N1CCN(c2ccccc2)CC1	i	i	i	i	i	i
O=C(COc1ccc(Cl)cc1Br)NC(=O)NC1CCCC1	152	nt	72	i	i	54
COc1cc(C(O)c2nc(/C=C/c3ccccc3)cs2)ccc1F (stereo unspecified)	nt	nt	i	nt	nt	i
Cc1cccc(NC(=O)c2cc(-c3cc(C)c(C)cc3O)n[nH]2)c1	i	i	70.1	i	i	?
COc1ccccc1NC(=O)N(C)C[C@@H]1Oc2ncc(C#CCN(C)C)cc2C(=O)N([C@@H](C)CO)C[C@H]1C	nt	nt	i	nt	nt	nt
COc1cc(OC)cc(C(=O)NCC(=O)Nc2ccc(C)c(Cl)c2)c1	i	i	i	i	i	46
